Screening data (PubChem BioAssay)
Shiga inhibitor = blocks Shiga toxin action in Vero cells | Vero cells, Shiga toxin protein synthesis inhibition reporter | inhibition, % at 38.7 µM | 290,000 compounds, 9.2% hits | AID 2315; in the data active = inhibition mostly above about 28%, no sharp cut-off; inactive = mostly below about 43%
AMA1-RON2 inh = AMA1-RON2 (P. falciparum) interaction inhibition | Potency, µM (series often up to 58.2 µM), usual class: inhibitors | AlphaScreen AMA1-biotinylated RON2 peptide binding | 360,000 compounds, 0.2% hits; active = well fitted inhibition curve with a large enough effect; inconclusive = small, poorly fitted or top-dose-only effect; inactive = no such curve, though single readings can be large or run the other way; also: nearly all actives have a fitted effect of over 45% in size
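AMA1 (3D7) with his tag at 25 nM final met compounds first, then biotinylated RON2 peptide at 25 nM; detection used donor plus acceptor beads, 10 µg/mL apiece, read by AlphaScreen after 30 min at room temperature.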
LASV entry inh = Lassa virus entry inhibition | 300,000 compounds, 1.2% hits | Lassa virus pseudotype entry inhibition, cell reporter | Potency, µM (titrated, usually from 37.9 µM), most hits filed as inhibitors; calls by dose curve; tested in HEK293 cells; also: nearly all actives have a fitted effect of over 50% in size
MARV entry inh = Marburg virus entry inhibition; Potency, µM (series often up to 37.8 µM), actives largely listed as inhibitors; 300,000 compounds, 1.8% hits; Marburg virus pseudotyped entry inhibition, cell reporter; calls by dose curve; tested in HEK293 cells
CHX counter = counter-screen for Shiga toxin inhibitors: cycloheximide protein synthesis inhibition. cell reporter, cycloheximide protein synthesis inhibition counterscreen. max response, %. 300,000 compounds, 12% hits; in the data active = max response mostly above about 13%, no sharp cut-off; inactive = mostly below about 14%; also: read at 38.3 µM for the half of the compounds with a filed dose
Hits are given with their value; i = inactive; ? = inconclusive; nt = no result given; [ ] = remark or other dose. The sample as a whole holds a higher share of hits than the screen did.

SMILES | Shiga inhibitor | AMA1-RON2 inh | LASV entry inh | MARV entry inh | CHX counter
COCCN(C(=O)c1ccc(C)c(S(=O)(=O)N2CCOCC2)c1)c1c(N)n(CC(C)C)c(=O)[nH]c1=O | nt | i[11.6 µM] | i | ? | nt
COc1ccc(CN(C)Cc2ccccc2)c(OC)c1OC | i | i | i | i | i
O=C(c1cnc(N2CCOCC2)c2ccccc12)N1CCN(c2ccccc2)CC1 | nt | nt | i | nt | nt
Cc1nc2ccc(C(=O)N(C)Cc3ccccc3)cn2c1N(C)C(=O)CCc1ccccc1 | nt | i | nt | nt | nt
Cc1ccsc1CN(C(=O)c1ccc(OCC(C)C)cc1)C1CCS(=O)(=O)C1 (stereo not given) | nt | nt | 8.9µM | i | nt
CCc1ccc(OCC(=O)NC(C)C)cc1 | 110.7 | i | i | i | 27.1
CC(=O)c1ccc(OC(=O)Cc2cccc3ccccc23)cc1 | i | i | nt | nt | i
S=C(NCc1ccccn1)Nc1ccc(Br)cc1Cl | 44.2 | i | i | i | 18.3
O=C(NCc1ccc2c(c1)OCO2)OCc1ccccc1 | nt | i | nt | nt | nt
Cc1cc(Br)ccc1S(=O)(=O)n1ccnc1C | i | i | i | i | i
Cc1occc1-c1nnc(SCC(=O)c2ccc3c(c2)OCCO3)n1CC1CCCO1 (stereo not given) | 40.0 | i | nt | nt | 23.3
O=C(O)c1cc(-c2ccc(-c3ccc(F)cc3)o2)nc2ccccc12 | 30 | i | nt | nt | i
Cn1cc(CNC(=O)c2cc(COc3ccc4c(c3)CCCC4)on2)cn1 | i | i | i | i | 23.0
CCNS(=O)(=O)c1ccc(NC(=O)Nc2ccc3c(c2)OCO3)cc1 | i | i | nt | nt | 30
Cc1ccc(NC(=O)Cn2cnc3c(cnn3C(C)(C)C)c2=O)cc1 | i | i | i | i | i
CN(C(=O)CC(=O)Nc1ccc2nc3n(c(=O)c2c1)CCCCC3)c1ccccc1F | nt | nt | i | i | nt
COc1ccc(C(=O)NC(=S)N2CCCCC2)cc1 | 40 | i | ? | ? | 19
O=C(Nc1ccc2c(c1)OCCO2)c1cc2ccccc2o1 | 88 | i | 7.9µM | 4µM | 24
S=c1[nH]cnc2sc(-c3ccccc3)cc12 | 77 | i | nt | i | 31
COc1ccc(N2CCN(C(=O)c3cc(C)on3)CC2)cc1 | i | i | i | i | i
COc1ccc(NS(=O)(=O)c2ccc3c(c2)n(C)c(=O)c(=O)n3C)cc1Cl | nt | nt | i | ? | nt
CCOc1ccc(NC(=O)c2ccccc2CO)cc1 | i | i | i | i | 31
CC1CCCCN1CCNS(=O)(=O)c1ccc2c(c1)oc(=O)n2C (stereo not given) | i | i | i | i | i
CCOC(=O)NN=C1C[C@@H](O)[C@@H](O)[C@@H]2[C@H]3C(=O)N(Cc4ccc5c(c4)OCO5)C(=O)[C@@H]3CC[C@@H]12 | nt | nt | nt | i | nt
N#C/C(=C/c1ccc(N2CCOCC2)o1)C(=O)NC1CCCCC1 | i | i | nt | nt | 19
SMILES | Shiga inhibitor | AMA1-RON2 inh | LASV entry inh | MARV entry inh | CHX counter
CNc1ccc(Br)cc(C(=O)/C=C/c2ccc(OC)cc2OC)c1=O | 80 | i | i | i | 65
CC(=O)NC(CC(C)C)C(=O)O (stereo not given) | nt | i | nt | nt | nt
Cc1ccc(Cl)cc1-n1ncc2c(NCCC3=CCCCC3)ncnc21 | nt | nt | i | nt | nt
COc1cccc(/C=C2\SC(=O)N(CCC(=O)NCCCn3ccnc3)C2=O)c1 | i | i | nt | nt | i
CCOC(=O)CNC(=O)c1sc2nc(C)cc(C)c2c1N | i | i | ? | i | i
O=C(NC1CCCCCCC1)c1ccccc1-c1ccccc1 | i | i | i | i | i
COC(=O)c1sccc1NC(=O)Cc1ccc(OC)c(OC)c1 | i | i | ? | ? | i
Cc1noc(NC(=O)c2ccc(Cl)cc2)c1Cl | 66 | i | i | i | 44
O=C(CCC(=O)N1CCOCC1)c1ccc(F)cc1 | 55 | i | i | i | 24
CC1(C)CC(NC(=O)c2ccc(Cl)c(S(=O)(=O)N(Cc3ccccc3)c3ccccc3)c2)CC(C)(C)N1 | nt | i | i | 8.9µM | nt
O=C(C=NNc1ccccc1)c1ccccc1 | nt | i | ? | ? | nt
O=C(CSc1ccsc1[N+](=O)[O-])NCc1ccccc1 | 111.7 | i | nt | ? | 43.8
O=C(Nc1ccc2nc(-c3ccccc3)[nH]c2c1)c1ccco1 | 47 | i | ? | ? | 36
Nc1ccccc1NC(=O)c1ccccc1N | 30 | i | i | ? | 36
CCOC(=O)c1sc(NC(=O)c2cc(-c3ccccc3C)nc3ccccc23)c(C#N)c1C | i | i | 11µM | ? | i
O=C(N/N=C/c1c[nH]c2ccccc12)c1cc(-c2cccc3ccccc23)n[nH]1 | i | i | i | ? | 19
CCCCC[C@@H](C)N1C[C@@H](COCc2ccccc2)Oc2cc(N3CCC[C@@H]3COC)ccc2S1(=O)=O | nt | i | nt | nt | nt
Cn1cc(CNCc2cnc3ccccn23)c(-c2ccc(Oc3ccccc3)cc2)n1 | i | 28µM | ? | ? | i
CCCCc1ccc(S(=O)(=O)NC(=O)C2(C)CCN2C(=O)Cc2ccccc2)cc1 (stereo not given) | nt | i | nt | nt | nt
COc1c(O)cc(O)c2c(=O)cc(-c3ccccc3)oc12 | nt | i | nt | nt | nt
CCn1c(C(=O)O)c(CC(=O)N(C)c2ccc(OC)cc2OC)c2ccccc21 | i | i | nt | nt | i
O=C(Nc1ccc(S(=O)(=O)N2CCCC2)cc1)c1ccc(CN2CCc3ccccc3C2)cc1 | i | i | ? | ? | i
Cc1cc(NCCCn2ccnc2)n2nc(-c3ccc(F)cc3)cc2n1 | 29 | i | ? | i | 20
CC(=O)c1ccc(N=Nc2ccc(N(C)C)cc2)cc1 | 97.4 | ? | ? | ? | 40.8
CCOC(=O)c1ccc(NC(=O)CCNS(=O)(=O)c2cccs2)cc1 | i | i | nt | i | i
SMILES | Shiga inhibitor | AMA1-RON2 inh | LASV entry inh | MARV entry inh | CHX counter
CSc1ccc(CCNC(=O)c2cc(C)nc3c2c(C)nn3-c2ccccc2)cc1 | nt | nt | i | nt | nt
O=C(CNC(=O)c1ccccc1F)NCc1cccnc1 | i | i | i | i | i
CC(/C=N/NC(=O)Cn1nnc(N)n1)=C\c1ccc(C(C)C)cc1 | 77 | i | i | i | 24
COc1ccc(/C=N/NC(=O)c2ccccc2O)cc1COc1ccccn1 | 41 | i | nt | nt | 23
Cc1cccc(N/C=C/C(=O)c2ccc(Cl)cc2)c1 | 88 | i | nt | nt | 35
CC(C)c1ccc(NC(=O)c2ccc(Br)o2)cc1 | 50 | i | ? | ? | 40
Fc1ccc(Nc2ncnc3onc(-c4ccc(Cl)cc4)c23)cc1Cl | nt | nt | i | i | nt
O=C(Nc1nc2c(F)cc(F)cc2s1)C1CCN(C(=O)c2ccc(F)cc2)CC1 | nt | i | i | i | nt
Cc1ccc(C(=O)NC2CCN(C(=O)Nc3ccccc3)CC2)cc1 | i | i | i | i | i
O=C(CN1C(=O)S/C(=C\c2ccc(Cl)cc2)C1=O)NCCCn1ccnc1 | i | i | nt | nt | 17
CC(C)C(=O)N1CCC1(C)C(=O)Nc1ccc(-n2cccc2)cc1 (stereo not given) | nt | i | nt | nt | nt
O=C(CCc1nnc(Cc2c[nH]c3ccccc23)o1)NCC1CC12CCCCC2 (stereo not given) | i | i | i | ? | i
CCCCNC(=O)C1CC(c2cccc([N+](=O)[O-])c2)=NO1 (stereo not given) | 83 | i | nt | nt | 25
CC1CCN(CC2CCN(C(=O)NCc3ccccc3)CC2)CC1 | nt | nt | i | nt | nt
